A number with no mark means an inactive call. Records with an inconclusive call do not appear. Active and inactive are the calls of the source. The call rests on the fitted dose curve; in most records, active means well fitted curve in the direction sought with a large enough effect in the repeat runs; inconclusive means weak or mixed curves; inactive means no such curve, though single readings can be large; an effect the other way counts as inactive or inconclusive.

Results on 21 compounds are retold here after PubChem BioAssay (Tox21).

The nature of test [1]: qHTS RealTime-Glo MT Cell Viability Assay in HepG2 cells - 32 hour (AID 1224877). Further: nearly all actives have a fitted effect of over 55% in size. The gist of the method: (§1)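 HepG2 suspension premixed with RealTime-Glo reagents is plated at 600 cells per well and left 5 h at 37 C/5% CO2. Compounds in DMSO then go in, and bioluminescence reflecting viable cell number is recorded over 40 h.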
A short description of test [2]: A CellTox Green Cytotoxicity Assay to monitor cytotoxicity in HepG2 cells - 24 hour (AID 1224878). Further: nearly all actives have a fitted effect of over 45% in size. Further: potency means the concentration at half of the fitted maximal effect. The method in brief:
(§2)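 Cytotoxicity was tracked as dead-cell DNA fluorescence in HepG2 cells treated with test compounds at 37 C; each time-point value comes from one kinetic series spanning 0, 8, 16, 24, 32 and 40 h.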

The nature of test [3]: A CellTox Green Cytotoxicity Assay to monitor cytotoxicity in HepG2 cells - 40 hour (AID 1224879). Further: nearly all actives have a fitted effect of over 40% in size. Further: potency means the concentration at half of the fitted maximal effect. The gist of the method: as §2
Test [4] is described as follows: qHTS RealTime-Glo MT Cell Viability Assay in HEK293 cells - 0 hour (AID 1224880). Further: top concentration of the series differs between compounds; nearly all actives have a fitted effect of over 45% in size. The method in brief: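 Kinetic, non-lysing viability readout. Seed HEK293 (600/well) with reagent, incubate 5 h at 37 C/5% CO2, pin 23 nL compound in DMSO, incubate at 37 C, read luminescence at 0, 8, 16, 24, 32, 40 h.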
Background: qHTS replaces the single test concentration by a dilution series.

Test [5] can be described thus: A CellTox Green Cytotoxicity Assay to monitor cytotoxicity in HEK293 cells - 32 hour (AID 1224881). Further: nearly all actives have a fitted effect of over 40% in size. The gist of the method: (§3)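 Real-time, in one plate: 600 HEK293 cells/well with dead-cell DNA dye, pinned compound after 5 h, 37 C incubation over 40 h; viable cells give no appreciable fluorescence.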
Test [6] is described as follows: A CellTox Green Cytotoxicity Assay to monitor cytotoxicity in HepG2 cells - 0 hour (AID 1224882). Further: nearly all actives have a fitted effect of over 35% in size. The method in brief:
as §2

The nature of test [7]: A CellTox Green Cytotoxicity Assay to monitor cytotoxicity in HepG2 cells - 32 hour (AID 1224883). Further: nearly all actives have a fitted effect of over 50% in size. Further: potency means the concentration at half of the fitted maximal effect. The method in brief: as §2
Test [8] is described as follows: A CellTox Green Cytotoxicity Assay to monitor cytotoxicity in HEK293 cells - 8 hour (AID 1224884). Further: nearly all actives have a fitted effect of over 35% in size. The gist of the method: as §3
The nature of test [9]: qHTS RealTime-Glo MT Cell Viability Assay in HepG2 cells - 16 hour (AID 1224885). Further: nearly all actives have a fitted effect of over 50% in size. The gist of the method: as §1
The nature of test [10]: qHTS RealTime-Glo MT Cell Viability Assay in HEK293 cells - 24 hour (AID 1224886). Further: nearly all actives have a fitted effect of over 50% in size. Further: potency means the concentration at half of the fitted maximal effect. On activity change, negative = cytotoxicity: top concentration of the series differs between compounds. The gist of the method: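 Reads taken at 0, 8, 16, 24, 32 and 40 h from the same wells. HEK293 cells (600/well) carried RealTime-Glo reagents from seeding, with compound added after a 5 h settle at 37 C.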
On the % scale 0 is the no-effect control and ±100 the full control effect.

As to `Cc1cccc(C)c1C`, the Potency entry in [1], in test [2], in test [3], in test [4], in [5] and in [6] was “inactive” in each case. The Potency result in [7], in test [8], in test [9] and in [10] was “inactive” each time.

Take `O=C1c2ccccc2C(=O)c2c(Cl)cccc21`: the Potency entry in [1], in [2], in test [3], in test [4], in test [5] and in test [6] was “inactive” each time. In addition, the Potency entry in [7], in test [8] and in test [9] was “inactive” each time.

Turning to `O=C(O)C[C@H](O)C[C@H](O)/C=C/c1c(C2CC2)nc2ccccc2c1-c1ccc(F)cc1`, the activity change, negative = cytotoxic was -27.7% [at 15.8 µM] in test [1] and 0.557% [at 15.8 µM] in [9]. Besides, the Potency in test [2], in test [3] and in [7] was 2610 nM (active) throughout. Also, the figures for the activity change, negative = cytotoxicity in [4] and in test [10] were 8.78% [at 15.8 µM] and -0.416% [at 15.8 µM], respectively. Also, the figures for the cytotoxicity increase in [5] and in [8] were -0.515% [at 15.8 µM] and -1.19% [at 15.8 µM], respectively. In addition, in [6], the cytotoxicity is 0.628% [at 15.8 µM].

`C=CC(=O)OCCOC1C2CCC1C1CC=CC12` (stereo not given): the activity change, negative = cytotoxic in test [1] was 3.75% [at 15.8 µM]; in test [9], 0.672% [at 15.8 µM]. The cytotoxicity in test [2] is -5.89% [at 15.8 µM]; in test [6] it was -3.66% [at 15.8 µM]. For the same compound, the cytotoxicity increase was -11.6% [at 15.8 µM] in test [3], -0.486% [at 15.8 µM] in [5], -7.81% [at 15.8 µM] in [7] and -0.0811% [at 15.8 µM] in test [8]. Moreover, the activity change, negative = cytotoxicity in test [4] is 4.39% [at 15.8 µM]; in test [10], -2.24% [at 15.8 µM].

On to `COC(=O)c1ccc([N+](=O)[O-])cc1`, for which the Potency entry in [1], in test [2], in [3], in [4], in test [5] and in test [6] was “inactive” in each case. The Potency entry in [7], in test [8], in test [9] and in test [10] was “inactive” in each case.

Regarding `Cc1cccc2c1ccc1ccccc12`, the Potency result in test [1], in test [2], in test [3], in [4], in test [5] and in test [6] was “inactive” in each case. The Potency entry in test [7], in test [8], in test [9] and in test [10] was “inactive” in each case.

`CCCCCCCCSCc1cc(C)c(O)c(CSCCCCCCCC)c1`: the Potency entry in [1], in [2], in [3], in test [4], in [5] and in test [6] was “inactive” each time. For the same compound, the Potency entry in [7], in [8] and in test [9] was “inactive” in each case.

In the case of `c1ccc(-c2ccc(C(c3ccccc3)n3ccnc3)cc2)cc1` (stereo not given), the Potency result in test [1], in [2], in test [3], in [4], in test [5] and in test [6] was “inactive” in each case. The Potency result in test [7], in test [8] and in test [9] was “inactive” throughout. Besides, the Potency in [10] is 30100 nM (active).

Turning to `CC(C)(c1ccc(Oc2ccc(N)cc2)cc1)c1ccc(Oc2ccc(N)cc2)cc1`, the Potency result in [1], in [2], in test [3], in test [4], in [5] and in test [6] was “inactive” throughout. Besides, the Potency entry in test [7] and in test [8] was “inactive” in each case.

For the compound `SC1CCCCC1`, the Potency result in [1], in test [2], in test [3], in test [4], in test [5] and in test [6] was “inactive” throughout. In addition, the Potency result in test [7], in [8], in test [9] and in test [10] was “inactive” in each case.

Regarding `CC(C)(C)C1=CC(=O)C(C(C)(C)C)=CC1=O`, the Potency result in test [1], in [2], in [3], in test [4], in test [5] and in [6] was “inactive” throughout. The Potency entry in test [7] and in [8] was “inactive” throughout.

Consider `Cc1ccc2nc(-c3ccc(N)cc3)sc2c1S(=O)(=O)O`, for which the Potency result in [1], in test [2], in test [3], in test [4], in test [5] and in [6] was “inactive” throughout. Moreover, the Potency entry in test [7], in test [8], in test [9] and in test [10] was “inactive” in each case.

`C=C1CC[C@H]2O[C@]2(C)CC[C@@H]2[C@@H]1CC2(C)C`: the Potency result in test [1], in test [2], in [3], in test [4], in test [5] and in test [6] was “inactive” in each case. Further, the Potency entry in test [7], in test [8] and in test [9] was “inactive” throughout.

With `CCc1cccc(C)c1N(C(=O)CS(=O)(=O)O)C(C)COC` (stereo not given), the Potency entry in test [1], in [2], in [3], in test [4], in [5] and in [6] was “inactive” throughout. In addition, the Potency result in test [7], in test [8], in test [9] and in test [10] was “inactive” each time.

As to `[Cl][Eu]([Cl])[Cl]`, the Potency entry in test [1], in test [2], in test [3], in test [4], in test [5] and in test [6] was “inactive” throughout. The Potency entry in [7], in test [8], in test [9] and in [10] was “inactive” each time.

As for `Cc1ccc2sc3cccc(C)c3c2c1`, the Potency entry in test [1], in [2], in test [3], in test [4], in test [5] and in test [6] was “inactive” throughout. The Potency result in test [7], in [8] and in test [10] was “inactive” each time.

For `CCOC=C(C(=O)OCC)C(=O)OCC`, the Potency entry in [1], in test [2], in test [3], in test [4], in test [5] and in test [6] was “inactive” in each case. The Potency result in [7], in test [8] and in test [10] was “inactive” throughout.

For the compound `Cc1ccc2n[nH]nc2c1`, the Potency result in test [1], in [2], in test [3], in test [4], in [6] and in test [7] was “inactive” in each case. Also, the Potency result in [8], in test [9] and in [10] was “inactive” each time.

For the compound `Nc1c(Br)cc([N+](=O)[O-])cc1Br`, the Potency entry in test [1], in test [2], in [3], in [4], in test [6] and in [8] was “inactive” throughout. Further, the Potency entry in test [9] and in test [10] was “inactive” in each case.

In the case of `O[Si](c1ccccc1)(c1ccccc1)c1ccccc1`, the Potency entry in test [1], in [2], in test [3], in test [4], in test [5] and in test [6] was “inactive” throughout. The Potency entry in test [8] and in [9] was “inactive” each time.

On to `Nc1ccc(Cl)c([N+](=O)[O-])c1`, for which the Potency result in [1], in test [2], in test [3], in test [4], in test [5] and in [6] was “inactive” each time. Also, the Potency result in test [8], in [9] and in [10] was “inactive” in each case.
